Data on seven compounds can be found in PubChem BioAssay (NCATS).

Molecules are shown by their SMILES. Records with an inconclusive call do not appear. Active and inactive are the calls of the source. Unless noted, the call rests on the fitted dose curve; in most records, active means well fitted curve in the direction sought with a large enough effect; inconclusive means small, poorly fitted or top-dose-only effect, or another doubt; inactive means no such curve, though single readings can be large; an effect the other way counts as inactive or inconclusive.

Experiment [1] has as its target Lysosomal acid glucosylceramidase (Homo sapiens) (UniProt P04062). Kind of experiment: Glucocerebrosidase-p2 (AID 348; in the data active means potency below about 10 µM; further: potency means the concentration at half of the fitted maximal effect). Particulars: purified GBA, blue fluorogenic substrate, 40 min. The essentials:
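Compounds titrated from 0.6 nM upwards against 0.2 nM enzyme in pH 5.9 citric acid/KH2PO4, taurocholate, tween-20; blue fluorogenic substrate 80 uM, 40 min room temperature, stopped and read Ex 365/Em 440 for AC50.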

Experiment [2] can be described thus: AP1 Signaling Pathway (AID 357; active means well fitted curve in either direction with a large enough effect, not every such curve was filed as active; further: on the % scale 0 is the no-effect control and ±100 the full control effect). The conditions noted are these: ME-180 AP-1-bla reporter, EGF-induced, beta-lactamase ratio, 5 h; at 7.69 µM (top of the series) unless noted. The essentials: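 ME-180 cells with beta-lactamase reporter under AP-1 response element, stimulated with EC50 EGF; compounds tested in titration series, 5 h at 37 °C. CCF4 substrate added 2.5 h at room temperature; 460/530 nm emission ratio gave %activity and AC50.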

Experiment [3] deals with Cytochrome P450 1A2 (Homo sapiens) (UniProt P05177). The experiment in a line: p450-cyp1a2 (AID 410; calls by dose curve; further: potency means the concentration at half of the fitted maximal effect). The conditions noted are these: recombinant CYP1A2, luciferin-ME demethylation, luminescence; series mostly up to 57 µM. The essentials:
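Human CYP1A2 (20nM) demethylated Luciferin-ME at its Km (100uM) in 100mM KPO4. After 10 min compound preincubation, NADPH regeneration ran the reaction 60 min at room temperature. Luciferin was read by luminescence, normalized to 57 uM furafylline.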

A short description of experiment [4]: NFAT Signaling Pathway (AID 444; active means well fitted curve in either direction with a large enough effect, not every such curve was filed as active;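 further: carbachol stimulus at about its EC50 of 1 µM final; on the % scale 0 is the no-effect control and ±100 the full control effect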). The conditions noted are these: Jurkat NFAT-bla M1, carbachol, beta-lactamase ratio, 5 h; at 7.69 µM (top of the series) unless noted. An outline of the steps:
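Jurkat cells carrying an NFAT-driven β-lactamase reporter and co-transfected muscarinic M1 receptor were treated with compound plus carbachol (1 uM final, an EC50 level) for 5 h at 37 °C. CCF4 loading followed for 1 h at RT; 460/530 nm ratio gave %activity.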

Experiment [5] is described as follows: Stat Signaling Pathway (AID 446; active means well fitted curve in either direction with a large enough effect, not every such curve was filed as active;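 further: ME-180 cervical cancer cells given 40 pM IL-6 alongside compound; SIE-controlled beta-lactamase reporter measured as 460/530 nm FRET emission ratio; on the % scale 0 is the no-effect control and ±100 the full control effect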). Particulars: ME-180 SIE beta-lactamase reporter, IL-6 stimulated, 5 h; at 7.69 µM (top of the series) unless noted. The essentials: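 Reporter line: ME-180 cervical carcinoma, SIE-beta-lactamase. Treatment: compound with 40 pM IL-6, 5 hrs, 37 C, in low-serum OPTI-MEM with 10 mM HEPES pH 7.3. Detection: 460/530 nm fluorescence.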

Experiment [6] deals with Glucocorticoid receptor (Homo sapiens) (UniProt P04150). Kind of experiment: GR-GFP Redistribution (AID 450;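 active means compounds whose dose series gives a full or clear partial fitted curve of increased nuclear translocation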; further: potency means the concentration at half of the fitted maximal effect). Particulars: U2OS GR-GFP nuclear translocation, laser cytometry, 2 h.
Glucocorticoid receptor (Homo sapiens), sequence (P04150 whole entry, looked up, the tested form may be a part): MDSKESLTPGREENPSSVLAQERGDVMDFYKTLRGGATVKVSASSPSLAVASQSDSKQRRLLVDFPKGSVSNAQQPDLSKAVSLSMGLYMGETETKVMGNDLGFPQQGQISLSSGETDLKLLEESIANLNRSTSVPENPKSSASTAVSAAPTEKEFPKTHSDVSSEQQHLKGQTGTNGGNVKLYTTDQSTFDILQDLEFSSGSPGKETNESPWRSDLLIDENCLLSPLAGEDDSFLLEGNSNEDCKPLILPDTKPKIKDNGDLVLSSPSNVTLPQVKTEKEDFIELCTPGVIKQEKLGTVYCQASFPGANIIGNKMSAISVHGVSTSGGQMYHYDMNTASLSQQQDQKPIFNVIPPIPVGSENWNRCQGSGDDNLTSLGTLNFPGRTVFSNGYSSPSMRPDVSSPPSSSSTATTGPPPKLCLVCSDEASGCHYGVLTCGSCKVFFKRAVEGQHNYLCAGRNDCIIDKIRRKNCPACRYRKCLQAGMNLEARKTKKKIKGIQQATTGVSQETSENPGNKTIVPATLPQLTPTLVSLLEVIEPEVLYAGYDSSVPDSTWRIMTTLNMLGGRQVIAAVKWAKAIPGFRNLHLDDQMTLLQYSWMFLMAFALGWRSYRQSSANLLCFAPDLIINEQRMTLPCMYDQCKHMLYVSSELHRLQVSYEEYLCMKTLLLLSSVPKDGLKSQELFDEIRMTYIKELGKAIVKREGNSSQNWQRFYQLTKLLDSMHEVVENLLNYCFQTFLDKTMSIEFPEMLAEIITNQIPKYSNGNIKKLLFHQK
For experiment [7] the target is unchanged. The experiment in a line: GR-EFC Redistribution (AID 451; calls by dose curve; further: potency means the concentration at half of the fitted maximal effect). The conditions noted are these: CHO-K1 GR-EFC translocation, beta-gal luminescence, 2 h. The essentials: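 CHO-K1 cells stably expressing nuclear-localized β-gal enzyme acceptor and GR fused C-terminally to the enzyme donor fragment; ligand-driven nuclear translocation restores β-gal by complementation. Compounds titrated up to 46 uM final, 2 h at 37 °C; luminescence read.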

Experiment [8] addresses Mitogen-activated protein kinase 10 (Mus musculus) (UniProt Q61831). Kind of experiment: JNK3 AlphaScreen Assay (AID 530; active means well fitted curve in either direction with a large enough effect, not every such curve was filed as active;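 further: kinase came from lysate of stimulated human HepG2 cells; on the % scale 0 is the no-effect control and ±100 the full control effect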). Particulars: JNK3 lysate, c-Jun phosphorylation; series mostly up to 57.1 µM. The essentials: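 JNK3 came from HepG2 lysates pre-activated with IL-1beta and TNF-alpha and phosphorylated biotinylated GST-cJun (1-79) at 10 uM ATP, pH 7.6, room temperature. Compounds were titrated. AlphaScreen signal used anti-phospho-cJun (Ser73) antibody.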

The target of experiment [9] is 3',5'-cyclic-AMP phosphodiesterase 4B (Homo sapiens) (UniProt Q07343). The experiment in a line: qHTS Assay for Inhibitors of PDE-IV (AID 607; active means well fitted activation curve with a large enough effect in the main read-out, with a control signal flat, not every such curve was filed as active; further: % of control where 0% means no effect). Particulars: HEK293 ACTOne CNG channel cells, membrane potential fluorescence; series mostly up to 22.9 µM. The essentials:
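Cell-based read-out of cAMP via a modified cyclic nucleotide-gated channel and membrane potential dye (535/590 nm) in HEK293 cells expressing PDE4 endogenously. Compounds tested up to 22.9 uM final; 100 uM RO 20-1724 reference.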

Experiment [10] has as its target Cytochrome P450 3A4 (Homo sapiens) (UniProt P08684). The experiment in a line: qHTS Assay for Activators of Cytochrome P450 3A4 (AID 885). Further: nearly all actives have a fitted effect of over 65% in size. The conditions noted are these: recombinant CYP3A4, Luciferin-PPXE luminescence, 60 min; series mostly up to 57.1 µM. The essentials: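 Signal was normalized against complete inhibition by 57 uM ketoconazole. The reaction used 20nM CYP3A4 with 25uM Luciferin-PPXE, 10-min compound preincubation and a 60-min NADPH-supported step at RT.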

Experiment [11] can be described thus: qHTS Assay for Lipid Storage Modulators (AID 1519; calls by dose curve). Particulars: Drosophila S3 cells, BODIPY lipid droplet/cell ratio, laser cytometry, cells loaded with oleic acid; for activity change, negative = inhibition: at 57.5 µM (top of the series). An outline of the steps: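 Cells seeded at 5,000 per well were treated with compounds over a concentration series and loaded with oleic acid (400 uM, as added). Lipid droplet fluorescence (488 nm excitation, 500-530 nm channel) was read by laser-scanning cytometry and normalized to 20 uM Triacsin C.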

For experiment [12], the target named is Dual specificity protein kinase CLK4 (Homo sapiens) (UniProt Q9HAZ1). Kind of experiment: qHTS Assay for Inhibitors of CDC-like Kinase 4 (Kinase-Glo Assay) (AID 1770). Further: nearly all actives have a fitted effect of over 65% in size. Further: potency means the concentration at half of the fitted maximal effect. Particulars: recombinant Clk4, Kinase-Glo ATP depletion luminescence; series mostly up to 66.7 µM. An outline of the steps: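 Clk4 25 nM, RS peptide 100 uM, ATP 1 uM, pH 7.5 Tris, 10 mM MgCl2, 2.5 mM DTT; 4.5 h RT; ATP depletion read by Kinase-Glo luminescence.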
Dual specificity protein kinase CLK4 (Homo sapiens), sequence (Q9HAZ1 whole entry, looked up): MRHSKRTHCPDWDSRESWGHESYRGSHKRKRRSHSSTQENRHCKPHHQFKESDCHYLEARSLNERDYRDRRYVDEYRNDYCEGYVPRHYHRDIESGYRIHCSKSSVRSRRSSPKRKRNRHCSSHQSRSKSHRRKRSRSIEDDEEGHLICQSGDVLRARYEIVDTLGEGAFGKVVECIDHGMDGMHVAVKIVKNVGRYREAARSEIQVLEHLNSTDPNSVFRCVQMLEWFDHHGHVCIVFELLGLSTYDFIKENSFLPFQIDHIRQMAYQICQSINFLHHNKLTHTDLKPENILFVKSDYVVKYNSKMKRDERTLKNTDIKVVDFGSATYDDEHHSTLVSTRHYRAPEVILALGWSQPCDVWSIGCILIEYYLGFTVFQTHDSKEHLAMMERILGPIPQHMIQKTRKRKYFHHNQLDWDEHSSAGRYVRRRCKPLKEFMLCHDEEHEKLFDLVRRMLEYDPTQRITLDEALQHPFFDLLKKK

Experiment [13] shares this target. The experiment in a line: qHTS Assay for Inhibitors of CDC-like Kinase 4 (ADP-Glo Assay) (AID 1771). Further: nearly all actives have a fitted effect of over 70% in size. Further: potency means the concentration at half of the fitted maximal effect. The conditions noted are these: recombinant CLK4, ADP-Glo luminescence; series mostly up to 80 µM. An outline of the steps: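 Clk4 (25 nM) was incubated 1 hr at room temperature with 100 uM RS repeat peptide and 1 uM ATP in buffer with 2 mM MgCl2, 0.5 mM EGTA, 2.5 mM DTT. ADP formed was quantified by ADP-Glo luminescence.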

Experiment [14] has the same target. The experiment in a line: qHTS Assay for Inhibitors of CDC-like Kinase 4 (ADP-FP Assay) (AID 1795). Further: nearly all actives have a fitted effect of over 60% in size. Further: potency means the concentration at half of the fitted maximal effect. The conditions noted are these: Transcreener ADP fluorescence polarization; series mostly up to 50 µM. The essentials:
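Kinase activity was followed as ADP output, converted from fluorescence polarization with a calibration curve. Reactions ran one hour at low ATP (1 uM) with RS peptide substrate.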

Experiment [15] deals with Ubiquitin carboxyl-terminal hydrolase 1 (Homo sapiens) (UniProt O94782). The experiment in a line: Inhibitors of USP1/UAF1: Pilot qHTS (AID 504865).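 Further: rhodamine fluorescence freed from ubiquitin-rhodamine substrate followed over time; top concentration of the series differs between compounds; on the % scale 0 is the no-effect control and ±100 the full control effect; nearly all actives have a fitted effect of over 35% in size.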 The conditions noted are these: purified USP1/UAF1, Ub-rhodamine cleavage fluorescence; series mostly up to 54.9 µM. An outline of the steps: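 Enzyme-free wells gave the negative control, while test wells held 1nM USP1/UAF1 preincubated with compound for 15 min at room temperature. Ub-Rho at 150nM final started the reaction, and fluorescence at 480/540 nm was recorded kinetically.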
Ubiquitin carboxyl-terminal hydrolase 1 (Homo sapiens), sequence (O94782 whole entry, looked up): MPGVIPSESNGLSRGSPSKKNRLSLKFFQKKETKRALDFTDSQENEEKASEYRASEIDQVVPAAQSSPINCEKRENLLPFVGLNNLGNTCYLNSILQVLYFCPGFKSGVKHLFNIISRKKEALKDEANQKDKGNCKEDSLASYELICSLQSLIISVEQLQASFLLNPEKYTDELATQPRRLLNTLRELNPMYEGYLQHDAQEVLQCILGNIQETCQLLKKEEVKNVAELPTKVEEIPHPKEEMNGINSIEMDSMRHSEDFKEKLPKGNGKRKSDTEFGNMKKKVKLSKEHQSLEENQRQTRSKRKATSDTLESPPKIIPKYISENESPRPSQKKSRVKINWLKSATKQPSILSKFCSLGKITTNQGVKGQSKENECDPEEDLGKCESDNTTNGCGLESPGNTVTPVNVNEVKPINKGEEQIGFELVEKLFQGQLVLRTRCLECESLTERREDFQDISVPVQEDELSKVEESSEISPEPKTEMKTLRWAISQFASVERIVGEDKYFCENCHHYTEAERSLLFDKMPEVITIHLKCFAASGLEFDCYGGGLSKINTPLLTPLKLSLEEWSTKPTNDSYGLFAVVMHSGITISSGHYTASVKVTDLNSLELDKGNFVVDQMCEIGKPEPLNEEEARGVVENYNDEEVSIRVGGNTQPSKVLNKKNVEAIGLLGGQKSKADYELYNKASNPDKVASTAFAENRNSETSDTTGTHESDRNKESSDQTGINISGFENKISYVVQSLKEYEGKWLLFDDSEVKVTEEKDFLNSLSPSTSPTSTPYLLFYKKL

The nature of experiment [16]: Primary qHTS for small molecule stabilizers of the endoplasmic reticulum resident proteome: Secreted ER Calcium Modulated Protein (SERCaMP) assay (AID 1508630). Further: on the % scale 0 is the no-effect control and ±100 the full control effect. The conditions noted are these: SH-SY5Y GLuc-SERCaMP (Gaussia luciferase released on ER calcium loss) secretion, thapsigargin, luminescence; series mostly up to 38.4 µM. An outline of the steps: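 GLuc-SERCaMP-expressing SH-SY5Y cells, pretreated 16 h with compound, are challenged with thapsigargin to empty ER calcium stores; after 4 h, coelenterazine is added directly to the medium and luminescence is imaged.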

Experiment [17] can be described thus: qHTS Assay for Identification of Small Molecule Agonists for Hypoxia Response Element Signaling Pathway (AID 914; active means well fitted activation curve with a large enough effect in the signal ratio, with a control signal flat, not every such curve was filed as active; the % refers to the signal ratio; further: potency means the concentration at half of the fitted maximal effect). The conditions noted are these: ME-180 (cervical carcinoma) HRE-bla reporter, beta-lactamase ratio, CoCl2, 17 h; activation: stronger effect = higher value. An outline of the steps: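 Reporter activity (beta-lactamase, CCF4 460nm/530nm ratio) in HRE-bla ME-180 cells is recorded after 17 h compound exposure with EC50 CoCl2 at 37 degrees Celsius. AC50 values come from titration data.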

Where [18] appears, read: measured here: cell count channel max response.
Where [19] appears, read: measured here: lipid channel max response.

Cytochrome P450 3A4 (Homo sapiens), sequence (P08684 whole entry, looked up): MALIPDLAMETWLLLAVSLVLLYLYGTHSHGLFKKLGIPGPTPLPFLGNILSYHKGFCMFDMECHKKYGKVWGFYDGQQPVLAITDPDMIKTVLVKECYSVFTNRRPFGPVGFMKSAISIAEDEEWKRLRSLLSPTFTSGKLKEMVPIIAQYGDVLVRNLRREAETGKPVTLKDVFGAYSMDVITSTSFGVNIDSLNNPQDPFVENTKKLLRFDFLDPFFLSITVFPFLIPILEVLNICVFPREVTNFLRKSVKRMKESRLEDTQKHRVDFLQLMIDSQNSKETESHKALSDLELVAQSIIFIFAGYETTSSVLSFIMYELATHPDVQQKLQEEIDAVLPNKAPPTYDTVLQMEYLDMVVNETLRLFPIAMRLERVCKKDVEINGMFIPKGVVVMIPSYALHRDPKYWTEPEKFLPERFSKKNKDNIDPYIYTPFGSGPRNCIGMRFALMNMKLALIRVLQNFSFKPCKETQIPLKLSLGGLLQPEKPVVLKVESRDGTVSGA
Lysosomal acid glucosylceramidase (Homo sapiens), sequence (P04062 whole entry, looked up): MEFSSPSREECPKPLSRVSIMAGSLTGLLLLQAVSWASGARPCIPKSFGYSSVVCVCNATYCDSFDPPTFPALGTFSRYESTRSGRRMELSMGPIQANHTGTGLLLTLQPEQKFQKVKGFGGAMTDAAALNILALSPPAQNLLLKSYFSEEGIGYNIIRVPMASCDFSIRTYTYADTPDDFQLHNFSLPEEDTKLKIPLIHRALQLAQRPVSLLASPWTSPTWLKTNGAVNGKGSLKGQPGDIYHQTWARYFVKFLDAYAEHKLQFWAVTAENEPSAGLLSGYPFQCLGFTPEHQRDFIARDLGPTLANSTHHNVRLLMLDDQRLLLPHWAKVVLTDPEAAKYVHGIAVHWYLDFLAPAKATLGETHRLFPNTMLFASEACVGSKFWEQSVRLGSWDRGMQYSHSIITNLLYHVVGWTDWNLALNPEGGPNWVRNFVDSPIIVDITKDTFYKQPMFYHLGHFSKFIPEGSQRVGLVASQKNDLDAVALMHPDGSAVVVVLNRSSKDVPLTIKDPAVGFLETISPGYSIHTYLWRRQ
3',5'-cyclic-AMP phosphodiesterase 4B (Homo sapiens), sequence (Q07343 whole entry, looked up): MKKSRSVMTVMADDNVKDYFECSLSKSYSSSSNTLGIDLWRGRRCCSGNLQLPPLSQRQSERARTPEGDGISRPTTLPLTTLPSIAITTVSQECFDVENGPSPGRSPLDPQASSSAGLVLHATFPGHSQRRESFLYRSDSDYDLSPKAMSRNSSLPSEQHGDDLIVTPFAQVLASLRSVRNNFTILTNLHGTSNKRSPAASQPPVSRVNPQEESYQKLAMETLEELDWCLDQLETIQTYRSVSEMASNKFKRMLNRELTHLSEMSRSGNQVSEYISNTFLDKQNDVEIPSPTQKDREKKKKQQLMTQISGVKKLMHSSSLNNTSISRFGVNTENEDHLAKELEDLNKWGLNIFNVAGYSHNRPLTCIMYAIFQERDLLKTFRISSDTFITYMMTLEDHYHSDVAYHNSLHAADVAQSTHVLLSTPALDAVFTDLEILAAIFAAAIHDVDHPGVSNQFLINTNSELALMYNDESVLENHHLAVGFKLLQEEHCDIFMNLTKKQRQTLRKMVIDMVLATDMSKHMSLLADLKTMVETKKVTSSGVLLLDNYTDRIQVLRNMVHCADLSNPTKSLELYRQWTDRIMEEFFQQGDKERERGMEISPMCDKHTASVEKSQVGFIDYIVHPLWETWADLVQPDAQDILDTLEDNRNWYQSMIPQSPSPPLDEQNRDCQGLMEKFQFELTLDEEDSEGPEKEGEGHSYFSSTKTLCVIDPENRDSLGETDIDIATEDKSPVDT
Cytochrome P450 1A2 (Homo sapiens), sequence (P05177 whole entry, looked up): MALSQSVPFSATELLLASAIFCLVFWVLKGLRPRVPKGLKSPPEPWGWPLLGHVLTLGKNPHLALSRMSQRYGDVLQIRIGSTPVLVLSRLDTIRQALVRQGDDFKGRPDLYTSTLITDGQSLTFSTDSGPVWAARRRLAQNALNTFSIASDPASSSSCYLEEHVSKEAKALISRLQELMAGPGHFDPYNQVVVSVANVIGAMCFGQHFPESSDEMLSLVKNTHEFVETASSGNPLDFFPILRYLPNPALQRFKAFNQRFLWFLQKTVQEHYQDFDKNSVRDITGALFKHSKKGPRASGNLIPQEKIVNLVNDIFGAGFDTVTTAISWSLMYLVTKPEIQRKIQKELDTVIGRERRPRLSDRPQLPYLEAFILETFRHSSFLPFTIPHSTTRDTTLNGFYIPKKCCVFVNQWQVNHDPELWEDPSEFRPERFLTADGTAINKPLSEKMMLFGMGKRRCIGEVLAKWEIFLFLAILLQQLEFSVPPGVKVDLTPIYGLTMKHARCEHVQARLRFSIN

Turning to `COCCn1c(=O)cnc2cnc(Oc3ccc(OC)cc3)nc21`, the Potency is > 11.4 µM (inactive) in experiment [1], 5.01 µM (active) in experiment [3], > 9.22 µM (inactive) in experiment [6] and > 46 µM (inactive) in experiment [7]. For the same compound, the activity change, negative = inhibition is -2.08% (inactive) in experiment [2], -2.59% (inactive) in experiment [4] and 2.42% (inactive) in experiment [11]. In addition, in experiment [5], the activity, negative = inhibition was -5.99% (inactive). In experiment [8], the result was inactive. Moreover, the Potency entry in experiment [9], in experiment [10], in [12], in experiment [13], in experiment [14] and in experiment [15] was “inactive” throughout. Moreover, the Potency result in [16] is “inactive”. Moreover, the max response in [11] (setting [18]) is 12.6%; in [11] (setting [19]) it was 10.8%.

For the compound `COc1ccc(-c2nc3cnc(Oc4cccc(Cl)c4)nc3n(CCC#N)c2=O)cc1`, the values for the Potency in experiment [1], in experiment [6] and in experiment [7] were > 11.4 µM (inactive), > 9.22 µM (inactive) and > 46 µM (inactive), respectively. Also, the results for the activity change, negative = inhibition in [2] and in [11] were -19.7% (inactive) and 2.97% (inactive), respectively. The activity, negative = inhibition in experiment [5] was -7.46% (inactive). For the same compound, in [8], the call was inactive. Also, the Potency entry in experiment [9], in experiment [12], in experiment [13], in experiment [14], in experiment [15] and in experiment [16] was “inactive” throughout. Also, the max response in [11] (setting [18]) was determined as 13.8%; in [11] (setting [19]) it was 14.8%.

In the case of `CCNc1ncc2nc(-c3ccccc3)c(=O)n(C[C@H]3CCCO3)c2n1`, the Potency in experiment [1] is > 11.4 µM (inactive); in experiment [6], > 9.22 µM (inactive); in experiment [7] it was > 46 µM (inactive). Further, the activity change, negative = inhibition in [2] was 0.0155% (inactive); in experiment [11], -15.5% (inactive). In addition, the result in [8] was inactive. For the same compound, the max response in [11] (setting [18]) is 3.11%; in [11] (setting [19]), -10%. For the same compound, the Potency entry in [12], in experiment [13], in experiment [14], in [15] and in experiment [16] was “inactive” in each case.

Regarding `Cc1cnc(CNc2ncnc3ccc(-c4c(C)noc4C)cc23)cn1`, the Potency in experiment [1] was > 11.4 µM (inactive); in [6] it was > 46 µM (inactive); in experiment [7] it was > 46 µM (inactive); in experiment [17], 3.98 µM (active); in experiment [12] it was 2.51 µM (active); in experiment [13], 2.82 µM (active). In addition, the Potency in [14] was 3.55 µM (active). Further, the activity change, negative = inhibition in experiment [2] was 12.8% (inactive); in [11], 0.208% (inactive). The Potency result in [9], in experiment [15] and in experiment [16] was “inactive” each time. Besides, the figures for the max response in experiment [11] (setting [18]) and in [11] (setting [19]) were 8.76% and 7.19%, respectively.

As for `Cc1nc2cnc(Nc3ccccc3)nc2n(Cc2ccc(F)cc2)c1=O`, the Potency in experiment [1] is > 11.4 µM (inactive); in experiment [6], > 9.22 µM (inactive); in experiment [7], > 46 µM (inactive). The activity change, negative = inhibition in experiment [2] was -12.8% (inactive); in experiment [4], -23.6% (inactive); in [11], 1.06% (inactive). Besides, the activity, negative = inhibition in [5] is 2.69% (inactive). In experiment [8], the result was inactive. Further, the max response in experiment [11] (setting [18]) is 7.11%; in [11] (setting [19]), 6.57%. Besides, the Potency entry in experiment [12], in experiment [13], in experiment [14] and in experiment [16] was “inactive” each time.

Consider `Cn1cc(-c2nc3cnc(Oc4ccccc4)nc3n(C3CC3)c2=O)c2ccccc21`, for which the values for the Potency in [1], in experiment [6] and in experiment [7] were > 11.4 µM (inactive), > 9.22 µM (inactive) and > 46 µM (inactive), respectively. Further, the activity change, negative = inhibition in [2] was 13.1% (inactive); in [4] it was 9.34% (inactive); in [11] it was 1.27% (inactive). Moreover, in experiment [8], the result was inactive. For the same compound, the Potency entry in [9], in [10], in experiment [12], in [13], in [14] and in experiment [15] was “inactive” in each case. For the same compound, in experiment [16], the Potency result is “inactive”. Besides, the values for the max response in experiment [11] (setting [18]) and in [11] (setting [19]) were 1.6% and 0.0554%, respectively.

As for `O=c1cnc2cncnc2n1Cc1ccccc1`, the Potency is > 11.4 µM (inactive) in [1], > 9.22 µM (inactive) in experiment [6] and > 46 µM (inactive) in [7]. Further, the activity change, negative = inhibition in experiment [2] was -12.8% (inactive); in experiment [11], 0.677% (inactive). Moreover, the activity, negative = inhibition in experiment [5] is -12.1% (inactive). The outcome in experiment [8] was inactive. Besides, the Potency entry in experiment [10], in [12], in [13], in experiment [14], in experiment [15] and in experiment [16] was “inactive” in each case. Moreover, the max response in [11] (setting [18]) is 15%; in [11] (setting [19]), 14%.
